Assay results as given in PubChem BioAssay (NCATS).
Inconclusive results are not listed. A call without a number means that no potency is given here. Calls of active or inactive are those of the source. Calls come from the whole dose curve; as a rule, active = well fitted inhibition curve with a large enough effect; inconclusive = small, poorly fitted or top-dose-only effect, or effect the other way; inactive = flat fitted curve, though single readings scatter.

What follows are compounds tested against Ubiquitin carboxyl-terminal hydrolase 2 (Homo sapiens) (UniProt O75604) (assay: qHTS Validation Assay for Inhibitors of Ubiquitin-specific Protease USP2a Using CHOP2 as the Reporter (AID 463106)). Conditions: USP2a cleavage of CHOP2 reporter, enzymatic; series mostly up to 38.3 µM.
Excerpt: NIH Molecular Libraries Screening Centers Network [MLSCN]
NIH Chemical Genomics Center [NCGC]
PI Name: Nicholson, Ben. Progenra Inc, Malvern, PA
Homeostasis of cellular proteins is maintained through a combination of synthesis and degradation. The pathway that accounts for the majority of protein degradation is the ubiquitin-proteasomal pathway. Ubiquitin (Ub) is highly conserved in all cells and the generation of a multi-Ub chain typically targets proteins for degradation by the proteasome. However, ubiquitination is highly reversible and dynamic. Deubiquitination, the reverse process, is catalyzed through the action of enzymes referred to as isopeptidases or deubiquitinating enzymes (DUBs). This group of enzymes is collectively responsible for maintaining adequate pools of free ubiquitin and regulating the ubiquitination status of cellular proteins. The class of DUBs referred to as the ubiquitin-specific proteases (USP) family functions endoproteolytically to cleave Ub chains from a wide range of protein substrates. USP2a deubiquitinates fatty acid synthase (FASN) which has recently been identified as an emerging oncology target. To identify inhibitors of USP2a a cell-free assay was employed.
The reporter enzyme chosen is an enterokinase called CHOP2, which is activated when the Ub is cleaved by USP2. The free and now activated reporter can subsequently act on its reporter substrate. […] The assay was developed by Progenra, Inc. and has been licensed for sale by LifeSensors, Inc. as Ub-CHOP2-Reporter-Kit (#PR1101).
NCGC Assay Protocol Summary:
The assay buffer, prepared fresh at the day of the assay, contains 20mM Tris-HCl pH 8.0, 2mM CaCl2, 2mM beta-Mercaptoethanol, 0.05% CHAPS. 3ul of 20nM (10nM final) USP2 core, which is stored on ice, is dispensed into a medium-binding black solid Kalypsys 1,536 well plate using the Kalypsys dispenser. The assay plate is then pinned with 23nL compound with the Kalypsys pintool in columns 5-48. The controls are pinned as follows: column 1 two-fold dilutions of 2M NEM in duplicate; column 2 2M NEM (final concentration 38.2mM); column 3&4 DMSO. The assay plate is incubated at RT for 30min. Subsequently, 1.5uL of 100nM (25nM final) Ub-CHOP2 and 1.5uL of 100nM (25nM final) Reporter Substrate (both stored on ice and protected from light) were dispensed into the plate using the Kalypsys dispenser. Plates were read after 60min RT incubation on a ViewLux (Perkin Elmer) plate reader using the following wavelengths Ex 485nm /Em 531nm.
Data were normalized to the to AC100 inhibition (NEM). Concentration-response curves were fitted to the normalized data and the concentration-response curves were then classified based on curve quality (r2), response magnitude and degree of measured activity. The time zero reading was used to flag fluorescence artifacts.
Keywords: ubiquitination, deubiquitination, proteases, profluorescent, MLSMR, MLPCN, NIH Roadmap, qHTS, NCGC
Potency is the fitted concentration of half-maximal effect.

Sequence of Ubiquitin carboxyl-terminal hydrolase 2 (Homo sapiens) (O75604 whole entry, looked up): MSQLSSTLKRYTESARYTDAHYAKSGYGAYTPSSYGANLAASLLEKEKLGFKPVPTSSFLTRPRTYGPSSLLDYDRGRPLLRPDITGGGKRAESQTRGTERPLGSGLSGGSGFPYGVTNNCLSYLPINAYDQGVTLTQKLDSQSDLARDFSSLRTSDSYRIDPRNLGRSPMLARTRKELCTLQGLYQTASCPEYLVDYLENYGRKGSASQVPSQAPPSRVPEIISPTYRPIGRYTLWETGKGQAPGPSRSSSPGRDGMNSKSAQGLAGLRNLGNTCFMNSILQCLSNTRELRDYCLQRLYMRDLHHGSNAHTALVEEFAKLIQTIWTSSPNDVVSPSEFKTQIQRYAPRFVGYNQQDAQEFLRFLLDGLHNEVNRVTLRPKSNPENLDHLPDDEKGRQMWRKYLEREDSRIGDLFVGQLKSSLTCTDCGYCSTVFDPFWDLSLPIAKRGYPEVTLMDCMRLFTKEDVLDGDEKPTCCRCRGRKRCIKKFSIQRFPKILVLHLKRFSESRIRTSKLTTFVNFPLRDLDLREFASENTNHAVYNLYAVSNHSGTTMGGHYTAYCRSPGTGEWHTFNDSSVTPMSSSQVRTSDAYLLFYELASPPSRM

| SMILES | Potency |
| --- | --- |
| CN(CC[C@@H](Oc1ccc(C(F)(F)F)cc1)c1ccccc1)CC(=O)O | inactive |
| CCCC(=O)NCCc1c2n(c3ccc(OC)cc13)CCCc1ccccc1-2 | inactive |
| CC(C)(CO)Cc1cc(C(C)(C)C)c(O)c(C(C)(C)C)c1 | inactive |
| C[C@H](O)C(=O)C1=Nc2c(nc(N)[nH]c2=O)NC1 | inactive |
| CO/N=C(\C(=O)N[C@@H]1C(=O)N2C(C(=O)O)=C(CSc3nc(=O)c(O)nn3C)CSC12)c1csc(N)n1 (stereo not given in full) | inactive |
| CCCN(CCc1ccccc1)C1CCc2c(O)cccc2C1 (stereo not given) | inactive |
| O=C(O)C1CCNCC1 | inactive |
| O=c1[nH]c(=O)c2nc3ccccc3nc2[nH]1 | inactive |
| O=C(O)C1CCCNC1 (stereo not given) | inactive |
| CC1=C(/C=C/C(C)=C/C=C/C(C)=C\C(=O)O)C(C)(C)CCC1 | inactive |
| O=C(O)CCC/C=C\C[C@@H]1[C@@H](/C=C/[C@H](O)C2Cc3ccccc3C2)[C@@H](F)C[C@@H]1O | inactive |
| COc1cc2c(CCNC(C)=O)c[nH]c2cc1O | inactive |
| O=C(O)c1cc(=O)cc(C(=O)O)[nH]1 | inactive |
| N=C(N)SCCN | inactive |
| N=C(N)c1ccc(OCCCCCOc2ccc(C(=N)N)cc2)cc1 (tested in a mixture with another compound) | inactive |
| NCCCCN | inactive |
| CC(O)C(O)[C@H]1CNc2nc(N)[nH]c(=O)c2N1 (stereo not given in full) | inactive |
| CN1CCCC1CCOC(C)(c1ccccc1)c1ccc(Cl)cc1 (stereo not given) | inactive |
| O=C(O)/C(=C/c1c(C(=O)O)[nH]c2cc(Cl)cc(Cl)c12)c1ccccc1 | inactive |
| Oc1ccc(Cn2cc[nH]c2=S)cc1 | inactive |

| SMILES | Potency |
| --- | --- |
| Nc1ncnc2c1ncn2C1CCCC1 | inactive |
| N[C@H](C(=O)O)[C@H](Cc1ccccc1)C(=O)O | inactive |
| Fc1ccc(CN(C2=NCCN2)c2c(Cl)cccc2Cl)cc1 | inactive |
| CCCn1c(=O)c2c(ncn2C)n(CCC)c1=O | inactive |
| C=CCN1CCc2c(cc(O)c(O)c2Br)[C@@H](c2ccccc2)C1 | inactive |
| C[C@@H](NCCc1ccc(O)cc1)[C@@H](O)c1ccc(O)cc1 | inactive |
| COc1ccccc1N1CCN(CCCCN2C(=O)c3ccccc3C2=O)CC1 | inactive |
| NC(N)=N[C@@H](CCC(=O)O)C(=O)O | inactive |
| O=C(O)c1ccccc1Nc1ccccc1 | inactive |
| COc1ccc2c(c1)c(CC(=O)O)c(C)n2Cc1ccc(Cl)cc1 | inactive |
| CC(=O)NNC(=O)N1Cc2ccccc2Oc2ccc(Cl)cc21 | inactive |
| C=C1C[C@@]23CC[C@H]4[C@@](C)(CCC[C@@]4(C)C(=O)O)[C@@H]2CC[C@]1(O)C3 | inactive |
| OCC1NCC(O)C(O)C1O (stereo not given) | inactive |
| COc1cc(/C=C(\C#N)C(=O)c2ccc(O)c(O)c2)cc(I)c1O | 14.7 µM (active) |
| O[Si](CCCN1CCCCC1)(c1ccc(F)cc1)C1CCCCC1 (stereo not given) | inactive |
| C=C(C)C1CC=C(C(=O)O)CC1 (stereo not given) | inactive |
| N[C@@H](CCCC(=O)O)C(=O)O | inactive |
| CC1C(=O)N(C)C(=O)c2nc[nH]c21 (stereo not given) | inactive |
| CC(C)[C@@H]1CC[C@@H](C)C[C@@H]1P(=O)(c1ccccc1)c1ccccc1 | inactive |
| O=c1onc2cnc3ccccc3n12 | inactive |
